Screens deposited in PubChem BioAssay by several laboratories.
Only some compounds are listed: those with a hit (about 3.3% of all), similar ones and a draw of the others.
PHOSPHO1 inh = inhibitors of human PHOSPHO1 phosphatase | 1.1% of 290,000 active | inhibition, % at 13.3 µM | AID 1565 | recombinant PHOSPHO1, absorbance phosphatase assay; in the data active = inhibition above about 60%
Cardio protect = myocardial damage modulation in H9c2 cells | 0.63% of 360,000 active | H9c2 cardiomyocytes, H2O2 injury protection, ATPLite, 2 h | AID 588492 | protection from H2O2 cell death, % at 20 µM;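 active = compounds giving at least 50% protection of heart cells from peroxide-induced death in the single-dose screen, raw or plate-pattern-corrected value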;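 also: 0% = DMSO wells with peroxide and 100% = DMSO wells without peroxide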
Calb FLC = affects C. albicans growth with fluconazole; C. albicans CaCi-2 (fluconazole-resistant clinical isolate) + fluconazole, Alamar Blue growth, 48 h; growth inhibition, % (test concentration not listed); 0.57% of 300,000 active;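 active = growth inhibition above about 58% in most replicates, limit read from the data, passing the limit was not always enough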;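 also: all wells also contain fluconazole at 8 µg/ml as a sub-toxic cotreatment; 0% = median of DMSO wells and 100% = median of geldanamycin control wells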
Efflux pump inh = inhibitors of Candida antifungal efflux pumps expressed in yeast | S. cerevisiae Candida pump triplex, Nile Red efflux | inhibition, % at 10 µM | 0.44% of 330,000 active | AID 485275;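 active = plate passing quality check with inhibition over a set limit, or well fluorescence over plate mean plus 4 SD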;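 also: Nile Red retained in pooled yeast measured as flow cytometry median fluorescence; 0% = buffer negative control and 100% = Enniatin B positive control; higher means more Nile Red kept so more efflux inhibition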
Cl transport mod = modulators of human KCC2 chloride dependent transport | Q9H2X9 | KCC2 cells, thallium flux FluoZin-2 fluorescence | B-score of Tl+ flux slope (higher = more flux/activation; lower = inhibition) at 10 µM | 2.2% of 190,000 active | AID 1456;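 active = thallium flux slope and its plate-corrected score both differing from the plate sample mean at a set confidence after two filtering rounds, in either direction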;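 also: slope of fluorescence scaled to starting intensity during 10 to 20 s after thallium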
Target sequence (Q9H2X9 whole entry, looked up): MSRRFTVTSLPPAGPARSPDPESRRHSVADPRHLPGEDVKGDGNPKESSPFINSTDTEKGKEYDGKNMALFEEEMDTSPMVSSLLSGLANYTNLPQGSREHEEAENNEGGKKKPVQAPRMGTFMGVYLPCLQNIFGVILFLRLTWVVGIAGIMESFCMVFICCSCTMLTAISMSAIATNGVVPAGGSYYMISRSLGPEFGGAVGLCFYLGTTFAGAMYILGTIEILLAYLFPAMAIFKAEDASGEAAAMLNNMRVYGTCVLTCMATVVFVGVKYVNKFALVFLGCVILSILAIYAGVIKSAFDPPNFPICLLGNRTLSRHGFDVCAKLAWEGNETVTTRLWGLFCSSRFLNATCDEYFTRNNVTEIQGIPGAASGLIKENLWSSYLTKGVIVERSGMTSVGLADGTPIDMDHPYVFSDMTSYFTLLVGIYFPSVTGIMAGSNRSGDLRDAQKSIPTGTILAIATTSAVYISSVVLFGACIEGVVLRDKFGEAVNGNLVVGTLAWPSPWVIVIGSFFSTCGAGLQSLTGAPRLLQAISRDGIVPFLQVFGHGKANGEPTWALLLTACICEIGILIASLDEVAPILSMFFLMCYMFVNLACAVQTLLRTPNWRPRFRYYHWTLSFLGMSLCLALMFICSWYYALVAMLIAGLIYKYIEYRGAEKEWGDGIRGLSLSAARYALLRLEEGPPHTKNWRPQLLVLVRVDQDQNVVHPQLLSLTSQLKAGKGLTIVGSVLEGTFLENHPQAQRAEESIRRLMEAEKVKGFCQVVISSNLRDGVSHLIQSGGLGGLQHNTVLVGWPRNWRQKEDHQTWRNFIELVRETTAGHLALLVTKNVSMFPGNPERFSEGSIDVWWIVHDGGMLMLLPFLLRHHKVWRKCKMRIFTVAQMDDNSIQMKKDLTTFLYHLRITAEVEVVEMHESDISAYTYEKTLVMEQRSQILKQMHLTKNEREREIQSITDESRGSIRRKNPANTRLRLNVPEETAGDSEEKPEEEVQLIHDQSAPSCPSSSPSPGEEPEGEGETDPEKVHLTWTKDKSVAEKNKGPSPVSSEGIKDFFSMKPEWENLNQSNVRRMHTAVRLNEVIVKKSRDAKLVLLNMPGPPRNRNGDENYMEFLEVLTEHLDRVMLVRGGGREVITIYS
Yeast cmpd fluor = counter-screen for efflux pump inhibitors: compound fluorescence. shares compounds with Efflux pump inh. S. cerevisiae AD/pABC3, flow cytometry. fluorescence ratio to DMSO, % at 10 µM. 4% of 1,700 active;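 active = fluorescence ratio to DMSO above its plate's cutoff, the plate mean ratio plus 5 SD, cut at about 210% in these data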;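 also: unstained yeast with no Nile Red so the signal is compound autofluorescence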
CaMdr1 efflux inh = Candida Mdr1 efflux pump inhibition | shares compounds with Efflux pump inh | S. cerevisiae AD/CaMDR1, Nile Red efflux, flow cytometry | inhibition, % at 10 µM | 1% of 1,700 active; in the data active = inhibition above about 26%;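 also: 0% = DMSO vehicle and 100% = reference inhibitor; higher means more Nile Red retained so more efflux inhibition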
Cdr2 pump inh = Candida Cdr2 efflux pump inhibition; shares compounds with Efflux pump inh; S. cerevisiae AD/CaCDR2, Nile Red retention, flow cytometry; Nile Red retention ratio vs DMSO, % at 10 µM; 4% of 1,700 active; AID 588520; in the data active = Nile Red retention ratio vs DMSO above about 190%;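 also: higher ratio means more blocking of Cdr2 efflux of the dye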
CaCdr1 efflux inh = blocks the Candida albicans Cdr1 efflux pump in yeast | shares compounds with Efflux pump inh | S. cerevisiae AD/CaCDR1, Nile Red efflux, flow cytometry | inhibition, % at 10 µM | 1% of 1,700 active | AID 588522;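 active = inhibition above the screen-wide mean plus twice its standard deviation, cut at about 32% in these data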
Starred values were filed as active, the others as inactive; i = inactive; . = no result given.

SMILES	PHOSPHO1 inh	Cardio protect	Calb FLC	Efflux pump inh	Cl transport mod	Yeast cmpd fluor	CaMdr1 efflux inh	Cdr2 pump inh	CaCdr1 efflux inh
Nc1c(N(CCC2=CCCCC2)C(=O)CCCOc2ccccc2)c(=O)[nH]c(=O)n1Cc1ccccc1	.	0	-6	0	.	.	.	.	.
O=C(c1nn2c(C(F)(F)F)cc(-c3cccs3)nc2c1Br)N1CCCc2ccccc21	-1	-5	23	0	-1.8	.	.	.	.
CCC(=O)O/N=C(\N)c1ccc(Oc2cc(C)c(Cl)c(C)c2)c([N+](=O)[O-])c1	37	-9	-4	0	i	.	.	.	.
CN1CCCC1CCNc1ccc2sc3ccccc3c(=O)c2c1 (centres undefined)	.	5	-14	2.0*	.	254*	1	96	1
COc1cc(-c2noc(C)c2C(=O)NCCCn2ccnc2)cc(OC)c1OC	.	3	.	0	.	.	.	.	.
COc1ccc(Cn2c(-c3ccccc3)nc3c(c(=O)c4ccccc4n3C)c2=O)cc1	11	-4	30	1.1*	-0.3	110	0	119	0
CCOc1ccc(NC(=O)CCNS(=O)(=O)c2ccc3c(c2)c(=O)n(C)c(=O)n3C)cc1	17	2	-5	6.7*	-0.64	114	0	98	0
O=C(Nc1cccc(S(=O)(=O)NC2=NCCC2)c1)c1cc(Cl)ccc1[N+](=O)[O-]	.	-5	-8	0	.	.	.	.	.
COc1cccc(NC(=O)CCC(=O)Nc2cc(OC)c(NC(=O)c3cccs3)cc2OC)c1	22	12	-3	.	.	.	.	.	.
COc1ccc(NC(=O)C2CCCN(S(C)(=O)=O)C2)cc1OC (centres undefined)	34	4	11	0	.	.	.	.	.
CN(C)c1ccc(N2C(=NC(=O)CCc3ccccc3)SC3CS(=O)(=O)CC32)cc1 (centres undefined)	-9	4	17	1.0*	.	121	1	99	0
Cc1ccc(C(C)C)c(OCC(=O)Nc2ccc3c(c2)nc(CCN2CCCCC2)n3C)c1	15	-12	.	0	.	.	.	.	.
OCC[C@H]1C[C@H](O)[C@@H](O)[C@]2(OCCc3ccccc32)O1	.	10	.	0	.	.	.	.	.
O=C(O)c1cccc(-c2ccc(/C=c3/sc4nc5ccccc5n4c3=O)o2)c1	85*	12	8	3.9*	-0.036	133	0	262*	0
O=[N+]([O-])c1cc(Cl)ccc1Sc1cccc2cccnc12	-6	-4	-2	0	-0.12	.	.	.	.
COc1ccccc1CN(C)C[C@H]1OCc2cnnn2CCCC(=O)N([C@@H](C)CO)C[C@@H]1C	.	5	.	.	.	.	.	.	.
N#Cc1cnc2nc(SCc3ccccc3)nn2c1	33	1	1	0	.	.	.	.	.
COc1cc(/C=C(\C#N)c2ccccn2)ccc1OCc1ccc(Cl)cc1	1	7	1	6.7*	-0.44	97	0	112	0
CCC(=O)N1CCN(c2ccc(Cl)cc2NC(=O)c2ccc3c(c2)OCCO3)CC1	-6	8	90*	0.8*	0.79	104	0	98	0
COc1ccccc1N=Nc1c(O)[nH]c2ccc(Br)cc12	38	-1	2	0.4*	.	107	0	116	0
O=S(=O)(Nc1ccc(-c2ccc(N3CCOCC3)nn2)cc1)c1ccc(Cl)c(Cl)c1	.	-6	22	0.8*	.	102	0	114	0
O=Cc1ccc(-n2cncn2)cc1	32	6	-12	1.0*	-0.66	97	0	98	0
C/C(=N\NC(=O)c1nnn(-c2nonc2N)c1CSc1ccccc1)c1ccc2c(c1)OCO2	26	0	2	1.0*	.	105	0	119	0
COc1ccc(N(CC(=O)NCc2ccc(Cl)cc2)S(=O)(=O)c2ccccc2[N+](=O)[O-])c(OC)c1	16	5	41	1	-1.8	.	.	.	.
O=C(c1ccc(-n2cnnn2)cc1)N(C1CCCCC1)C1CCCCC1	26	5	-9	0	0.027	.	.	.	.
SMILES	PHOSPHO1 inh	Cardio protect	Calb FLC	Efflux pump inh	Cl transport mod	Yeast cmpd fluor	CaMdr1 efflux inh	Cdr2 pump inh	CaCdr1 efflux inh
COc1ccc(CC(N)c2csc(NC(=O)c3cc(C(C)(C)C)nn3Cc3ccccc3)n2)cc1 (centres undefined)	.	-29	.	.	.	.	.	.	.
CC(NC(=O)c1ccco1)C(=O)OCc1cccc(C(F)(F)F)c1 (centres undefined)	.	-6	.	0	.	.	.	.	.
CNS(=O)(=O)c1ccc(C(=O)NCC(=O)NCC2COc3ccccc3O2)cc1 (centres undefined)	.	4	.	0.6*	.	105	0	95	0
Cc1nc(-c2ccccc2)nc2n[nH]c(N)c12	.	3	1	0	.	.	.	.	.
Cc1nn(C)c(Sc2ccccc2N)c1[N+](=O)[O-]	-46	15	-2	0.9*	-0.21	105	0	106	0
Cc1cccc(C)c1OCc1cc(C(=O)N2CCNC(=O)C2)no1	17	-2	-8	0	.	96	0	107	0
Cc1ccc2oc(C(=O)N3CCC(O)(c4cccc(C(F)(F)F)c4)CC3)c(C)c2c1	36	-9	18	0.5*	.	114	0	116	0
CCC1(c2ccccc2)NC(=O)N(CC(=O)Nc2ccc(N3CCOCC3)cc2)C1=O (centres undefined)	.	-2	.	0	.	.	.	.	.
COc1ccc(C(=O)OCC(=O)NC(=O)NC2CCCC2)cc1OC	.	3	.	0	.	.	.	.	.
N#CC1(NC(=O)COc2ccc(S(=O)(=O)N3CCCC3)cc2[N+](=O)[O-])CCCCC1	.	-2	-10	0	.	.	.	.	.
Cc1ccc2nc(SCC(=O)N3c4ccccc4CC3C)c(C)cc2c1 (centres undefined)	18	-28	-6	112*	-0.76	103	0	104	0
O=C(Nc1cccc(NC(=S)NC(=O)c2cccs2)c1)c1ccccc1	3	-6	46	8.0*	-0.1	91	0	100	0
Clc1nc(Nc2ccccc2)nc(Nc2ccccc2)n1	-12	-6	1	11*	2.5	101	0	104	0
Cc1cccc(C)c1NC(=O)Cn1cc(C=O)c2ccccc21	49	-9	6	0	.	.	.	.	.
CCn1c(C(=O)N2CCCC(C(=O)NCCc3ccc(C)cc3)C2)cc2sccc21 (centres undefined)	1	2	.	1.0*	-2.3	103	0	94	0
